Experimental data reported in PubChem BioAssay.
The source made the active and inactive calls.

Columns and labels:
[1] = test system: Human papillomavirus type 1a protein E7 (residues 44-93); assay: HPV1a E7 fragment binders on microarrays, primary screen, biochemical, small-molecule microarray, residues 44-93, 635 nm fluorescence (AID 1108); settings: small-molecule microarray binding, fluorescence 635 nm; higher = more signal;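 also: E7 fragment applied at 1 µg/mL in TBST for 1 h at 4 C; score combines spot fluorescence with its signal to noise ratio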
[2] = modulators of HCV replicon luciferase signal, primary screen, HCV replication inhibitor project, Huh7 cells, luciferase reporter (AID 1109); settings: 48 h, higher = more signal;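 also: huh7 hepatoma cells harbouring a luciferase neomycin HCV replicon reporter; luciferase luminescence as measure of HCV replicon replication; test concentration not given here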
[3] = target: Left-right determination factor 2 (Homo sapiens) (UniProt O00292); assay: LEFTY2 binders on small-molecule microarrays, primary screen, biochemical, small-molecule microarray, 635 nm fluorescence scan (AID 1110); settings: LEFTY2 binding, higher = more signal
[4] = target: Calmodulin-1 (Homo sapiens) (UniProt P0DP23); assay: CALM1 binders on microarrays, EGTA buffer, profiling panel, biochemical, small-molecule microarray, Cy5-labelled CALM1 (AID 1111); settings: Cy5-CALM1 binding fluorescence, higher = more signal;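 also: labelled calmodulin applied in Tris saline Tween buffer holding calcium plus EGTA and DTT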
[5] = target: Calmodulin-1 (Homo sapiens) (UniProt P0DP23); assay: calcium-bound CALM1 binders on microarrays, profiling panel, artefact control for SMM control-protein annotation, biochemical, small-molecule microarray, Cy5-labelled CALM1, plus calcium (AID 1112); settings: Cy5-CALM1 binding fluorescence, higher = more signal;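 also: score merges spot fluorescence with signal to noise from triplicate slides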
[6] = small-molecule microarray binders of probe aWnt5a, primary screen, biochemical, biotinylated probe, 635/667 nm fluorescence (AID 1113); settings: higher = more signal;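 also: score merges 667 nm fluorescence intensity with signal-to-noise per printed feature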
[7] = small-molecule microarray binders of probe aShh, primary screen, biochemical, biotinylated probe, 635/667 nm fluorescence (AID 1114); settings: higher = more signal;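 also: probe is biotin-labelled aShh protein from a stem cell growth factor screen; measures binding of labelled protein to compounds printed on the slide; score merges feature fluorescence at 667 nm with signal-to-noise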
[8] = small-molecule microarray binders of probe aNog, primary screen, biochemical, biotinylated probe, 635/667 nm fluorescence (AID 1115); settings: higher = more signal;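 also: probe is biotinylated aNog protein used at 0.15 µg/mL for 1 h at 4 C; z-score combines 667 nm fluorescence of each spot with its signal to noise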
[9] = target: Torsin-1A-interacting protein 1 (Homo sapiens) (UniProt Q5JTV8); assay: LAP1 binders from COS7 cell lysate, primary screen, small-molecule microarray, 635/667 nm fluorescence (AID 1116); settings: COS7-hLAP1 lysate binding, 635 nm fluorescence, higher = more signal
[10] = target: Alpha-bungarotoxin (Bungarus multicinctus) (UniProt P60615); assay: alpha-bungarotoxin binders on microarray, profiling panel, artefact control for SMM control protein annotation, biochemical, small-molecule microarray, Alexa647 label, 635/667 nm fluorescence (AID 1117); settings: alpha-BTX-A647 binding fluorescence, higher = more signal
Albumin (Bos taurus) = Albumin (Bos taurus) (UniProt P02769); assay: bovine serum albumin binders on microarray, profiling panel, artefact control for SMM control protein annotation, biochemical, small-molecule microarray, Alexa647 label, 635/667 nm fluorescence (AID 1118); settings: BSA-A647 binding, fluorescence 635 nm, higher = more signal;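 also: score merges 667 nm emission intensity and signal-to-noise per printed compound spot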
[11] = small-molecule microarray binders of probe aXIP, primary screen, biochemical, NeuroSMM set, 635/667 nm fluorescence (AID 1119); settings: higher = more signal, called active from +8 up or from −8 down;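 also: probe is the protein aXip251-270 applied at 1 µg/mL to compound-printed slides; binding of probe to printed compounds measured as 667 nm fluorescence plus signal to noise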
[12] = small-molecule binders of probe aNOTCH3, primary screen, biochemical, small-molecule microarray, 635/667 nm fluorescence (AID 1120); settings: higher = more signal;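 also: probe is a biotin-tagged antibody raised against NOTCH3 rather than NOTCH3 protein; score merges spot fluorescence near 667 nm with spot signal to noise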
[13] = small-molecule binders of probe aNOTCH2, primary screen, biochemical, small-molecule microarray, 635/667 nm fluorescence (AID 1121); settings: higher = more signal;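 also: score merges feature fluorescence read at 667 nm with its signal to noise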
[14] = target: Carbonic anhydrase 2 (Homo sapiens) (UniProt P00918); assay: CAII small-molecule binders, profiling panel, biochemical, small-molecule microarray, Alexa647-labelled CAII (AID 1122); settings: CAII-A647 binding fluorescence, higher = more signal
[15] = COS7 lysate on small-molecule microarray, probe aHis, 635 nm (AID 1123); settings: COS7 cell lysate, fluorescence, higher = more signal;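 also: z-score combines 667nm fluorescence intensity with signal-to-noise per printed compound spot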
[16] = compound binding in COS7 lysate, probe aLAP1, primary screen, cell lysate, small-molecule microarray (AID 1124); settings: probe aLAP1, fluorescence, higher = more signal;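 also: lysate comes from COS7 cells expressing LAP1 and is applied at 0.3 µg/mL; score merges spot fluorescence near 667 nm with signal-to-noise over triplicate slides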
Sam68 (KHDRBS1) = assay: Sam68 small-molecule binders, primary screen, biochemical, small-molecule microarray, 635 nm fluorescence (AID 1125); settings: small-molecule microarray binding, higher = more signal;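 also: score merges 667 nm channel intensity with signal to noise over triplicate slides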
[17] = test system: Chordin-like protein 2 (CHRDL2); assay: CHRDL2 small-molecule binders, primary screen, biochemical, small-molecule microarray, 635 nm fluorescence (AID 1126); settings: small-molecule microarray binding, fluorescence 635 nm; higher = more signal;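 also: printed compound slides probed with Chrdl2 protein at 4 µg/mL for 1 h at 4 C; score merges 667 nm emission intensity with signal to noise over three replicate slides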
[18] = target: Concanavalin-A (Canavalia ensiformis) (UniProt P02866); assay: ConA small-molecule binders, primary screen, artefact control for SMM control protein annotation, biochemical, small-molecule microarray, Alexa647 label, 635 nm (AID 1127); settings: ConA-A647 binding fluorescence, higher = more signal;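 also: z combines 667 nm emission intensity with signal-to-noise across three replicate slides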
Concanavalin-A (Canavalia ensiformis), sequence (P02866 whole entry, looked up): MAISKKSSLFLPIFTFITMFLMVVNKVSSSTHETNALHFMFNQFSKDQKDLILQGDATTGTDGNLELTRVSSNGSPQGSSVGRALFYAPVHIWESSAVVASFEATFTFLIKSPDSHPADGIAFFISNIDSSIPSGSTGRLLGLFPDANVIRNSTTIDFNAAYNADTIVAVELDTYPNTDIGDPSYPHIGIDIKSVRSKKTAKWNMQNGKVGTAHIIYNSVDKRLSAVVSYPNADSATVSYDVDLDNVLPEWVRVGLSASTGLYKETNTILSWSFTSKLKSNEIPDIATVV

Left-right determination factor 2 (Homo sapiens), sequence (O00292 whole entry, looked up): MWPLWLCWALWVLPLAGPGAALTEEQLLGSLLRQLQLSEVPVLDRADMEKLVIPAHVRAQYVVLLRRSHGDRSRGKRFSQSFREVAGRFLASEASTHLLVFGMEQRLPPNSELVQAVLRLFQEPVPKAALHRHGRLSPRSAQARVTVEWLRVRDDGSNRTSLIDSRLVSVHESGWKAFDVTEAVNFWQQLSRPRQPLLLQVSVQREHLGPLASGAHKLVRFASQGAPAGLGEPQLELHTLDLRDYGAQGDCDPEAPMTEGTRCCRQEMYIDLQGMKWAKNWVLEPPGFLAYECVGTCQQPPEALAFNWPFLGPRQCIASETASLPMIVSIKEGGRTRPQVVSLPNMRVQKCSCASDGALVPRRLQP
Torsin-1A-interacting protein 1 (Homo sapiens), sequence (Q5JTV8 whole entry, looked up): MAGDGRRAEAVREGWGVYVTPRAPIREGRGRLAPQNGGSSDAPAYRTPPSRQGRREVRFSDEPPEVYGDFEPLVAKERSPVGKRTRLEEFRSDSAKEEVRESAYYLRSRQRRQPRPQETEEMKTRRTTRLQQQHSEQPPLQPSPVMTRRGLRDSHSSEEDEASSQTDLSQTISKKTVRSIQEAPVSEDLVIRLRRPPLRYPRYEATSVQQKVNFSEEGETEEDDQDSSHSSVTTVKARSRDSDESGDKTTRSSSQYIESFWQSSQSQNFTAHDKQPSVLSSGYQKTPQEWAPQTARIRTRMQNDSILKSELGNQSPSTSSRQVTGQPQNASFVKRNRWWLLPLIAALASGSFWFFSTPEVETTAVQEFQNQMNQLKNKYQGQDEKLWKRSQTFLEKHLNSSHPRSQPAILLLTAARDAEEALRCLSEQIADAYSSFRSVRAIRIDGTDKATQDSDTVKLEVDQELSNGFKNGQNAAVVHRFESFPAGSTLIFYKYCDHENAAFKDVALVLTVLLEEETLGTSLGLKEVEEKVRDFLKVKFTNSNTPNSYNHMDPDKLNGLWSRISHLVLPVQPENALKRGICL
Alpha-bungarotoxin (Bungarus multicinctus), sequence (P60615 whole entry, looked up): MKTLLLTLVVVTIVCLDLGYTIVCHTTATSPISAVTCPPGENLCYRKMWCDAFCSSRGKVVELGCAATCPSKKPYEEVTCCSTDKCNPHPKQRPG
Albumin (Bos taurus), sequence (P02769 whole entry, looked up): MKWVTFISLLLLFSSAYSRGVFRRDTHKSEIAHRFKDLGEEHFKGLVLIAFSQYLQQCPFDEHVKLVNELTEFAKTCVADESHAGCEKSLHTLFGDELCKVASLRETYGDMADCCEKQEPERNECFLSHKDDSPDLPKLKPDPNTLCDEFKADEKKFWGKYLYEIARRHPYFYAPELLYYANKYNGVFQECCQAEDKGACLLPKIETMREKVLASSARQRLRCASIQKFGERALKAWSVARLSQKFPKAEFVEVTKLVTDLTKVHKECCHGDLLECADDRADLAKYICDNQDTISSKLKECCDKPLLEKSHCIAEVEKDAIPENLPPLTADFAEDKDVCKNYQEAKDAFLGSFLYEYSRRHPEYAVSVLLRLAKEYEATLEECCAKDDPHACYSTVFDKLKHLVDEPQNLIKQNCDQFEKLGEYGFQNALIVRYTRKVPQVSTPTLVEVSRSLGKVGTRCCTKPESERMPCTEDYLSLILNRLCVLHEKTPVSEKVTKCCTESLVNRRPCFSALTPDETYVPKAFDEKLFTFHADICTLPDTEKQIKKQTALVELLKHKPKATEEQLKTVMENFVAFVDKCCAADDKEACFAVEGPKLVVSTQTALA

Structure (SMILES) | composite z-score [1] | z-score [2] | composite z-score [3] | composite z-score [4] | composite z-score [5] | composite z-score [6] | composite z-score [7] | composite z-score [8] | composite z-score [9] | composite z-score [10] | composite z-score (Albumin (Bos taurus)) | composite Z-score [11] | composite z-score [12] | composite z-score [13] | composite z-score [14] | composite z-score [15] | composite z-score [16] | composite z-score (Sam68 (KHDRBS1)) | composite z-score [17] | composite z-score [18]
O=C(N1CCCCC1)[C@]1(CCS(=O)(=O)c2ccccc2)N=C(c2ccc(OCCCO)cc2)O[C@@H]1c1ccccc1 | 0.876 | -3.16 | 0.101 | 1.91 | 1.02 | 0.055 | 1.49 | 0.56 | 0.917 | 2.56 | 0.431 | 1.77 (inactive) | 0.381 | 0.0161 | 0.639 | 2.08 | 0.165 | 1.27 | -0.457 | 1.18
COCCOC(=O)N1C(=O)[C@@]2(c3cc(C#Cc4ccc(OC)cc4)ccc31)[C@H](c1ccc(OCCO)cc1)N1[C@H](c3ccccc3)[C@H](c3ccccc3)OC(=O)[C@H]1[C@@H]2C(=O)N1CCc2cc(OC)c(OC)cc2C1 | 1.22 | -0.603 | 0.493 | 0.784 | 0.458 | -0.203 | -0.0824 | -0.0602 | 0.705 | 0.571 | -0.536 | 0.343 (inactive) | 0.0194 | -0.0907 | 0.228 | 0.875 | 0.556 | 1.17 | 0.599 | 0.843
CC(C)C[C@@H]1NC(=O)[C@@H]2C[C@H](C(=O)NCCCCN(C)C)[C@H](c3ccc(O)cc3)N2C1=O | -0.256 | -0.556 | -1.58 | -0.685 | 0.33 | -0.0977 | -0.0553 | -0.0791 | 0.864 | -0.318 | -0.0836 | 0.0699 (inactive) | -0.236 | -0.124 | 0.335 | 0.732 | 0.148 | 0.225 | -0.631 | -0.0663
[N-]=[N+]=NCc1ccccc1C[C@@]1(C(=O)NCc2ccccc2)N=C(c2ccc(OCCCO)cc2)O[C@@H]1c1ccccc1CN=[N+]=[N-] | -0.0428 | -2.52 | -0.372 | 1.51 | 0.924 | 0.178 | 0.274 | 1.88 | 2.59 | 1.49 | 0.684 | 0.936 (inactive) | 0.328 | 0.273 | 0.669 | 2.21 | 0.745 | 1.3 | -0.106 | 1
COc1ccc([Si](C)(C)[C@@H]2[C@@H](CCn3cc([C@H](O)c4ccccc4)nn3)O[C@]3(C(=O)N(C)c4ccccc43)[C@H]2C)cc1 | -0.0859 | -2.32 | 0.0661 | -0.069 | -0.288 | -0.197 | -0.0769 | -0.223 | -0.173 | 0.0489 | 0.718 | 0.19 (inactive) | -0.175 | -0.19 | 0.494 | 0.613 | 0.0014 | 0.302 | -0.13 | 0.44
O=C1OCCC/C=C\[C@H]2OC34C=CCN(CCN5CCOCC5)C(=O)[C@H]3N(CCO)C(=O)[C@@H]4C12 (stereo not given in full) | -0.359 | 0.0112 | -0.416 | -0.0877 | 0.124 | -0.176 | -0.2 | 0 | -0.0137 | -0.938 | 0.394 | 0.0421 (inactive) | -0.346 | -0.211 | 0.866 | -0.0995 | -0.0129 | -0.779 | -0.601 | -1.09
CC[C@@H]1C=C(C(=O)O)[C@H](c2ccc(C(C)C)cc2)N1S(=O)(=O)c1ccc(C)cc1 | 1.27 | -0.868 | 0.615 | 2.38 | 0.692 | 0.019 | 0.519 | -0.443 | 2.19 | 2.12 | 0.987 | 1.1 (inactive) | 0.42 | 0.346 | 0.796 | 2.85 | 1.63 | 1.3 | -0.557 | 1.21
O=C1C2C=CC(C(O)C3CC=CCC3)N(n3cnnc3)C2C(=O)N1Cc1ccccc1 (stereo not given) | -0.318 | -0.151 | -0.49 | -0.292 | -0.92 | -0.154 | 0.0684 | 0.336 | 0.752 | 0.365 | -0.952 | 0.241 (inactive) | -0.213 | -0.202 | 0.903 | 0.233 | 1.34 | 0.185 | -1.69 | -0.137
[N-]=[N+]=NCc1ccccc1C[C@]1(C(=O)NCC(O)CO)COC(c2ccc(OCCCO)cc2)=N1 (stereo not given in full) | 0.912 | -1.84 | -0.645 | 2.44 | 0.911 | 0.188 | -0.0341 | 1.17 | 3.34 | 3.01 | 1.03 | 0.621 (inactive) | 0.0566 | 0.446 | 0.8 | 3.3 | 1.38 | 1.12 | -1.37 | 0.954
CCOC(=O)C1=C[C@@H](C(C)(C)C)N(S(=O)(=O)c2ccc(C)cc2)[C@H]1c1ccc(Cl)c(Cl)c1 | 1.34 | -0.501 | 0.595 | 1.46 | 0.122 | -0.154 | 0.213 | 0.863 | 0.735 | 1.35 | 0.867 | -0.179 (inactive) | 0.163 | 0.0601 | 0.497 | 1.79 | 1.03 | 1.3 | 0.185 | 1.16
O=S(=O)(NCCCO)c1ccc(Br)cc1 | 0.54 | -0.164 | 0.548 | 0.873 | 0.698 | 0.0251 | -0.138 | -0.122 | 0.365 | 0.284 | 0.45 | -0.854 (inactive) | -0.0414 | -0.057 | 0.62 | 0.0505 | 0.337 | 0.522 | 0.678 | 0.397
